# Pol eta inh = blocks human DNA polymerase eta activity. Q9Y253. recombinant Pol eta, fluorescent DNA replication assay. Potency, µM (titrated, usually from 114 µM), for inactives: at the highest dose activity change, negative = inhibition, most hits filed as inhibitors. actives 1.2% (n = 390,000). AID 588591; also: % is scaled to controls: 0 for no effect and ±100 for the full control effect
#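 Pol eta at 10 nM preincubated with compounds 15 min at room temperature; reaction started with fluorescent substrate (50 nM final) and read kinetically at 0 and 10 min.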
# Pol kappa inh = blocks human DNA polymerase kappa activity; Potency, µM (titrated, usually from 107 µM), without a hit: at the top dose activity, negative = inhibition, usual class: inhibitors; Q9UBT6; purified Pol kappa, fluorescent DNA synthesis assay, 10 min; AID 588579; actives 0.53% (n = 400,000); also: % is scaled to controls: 0 for no effect and ±100 for the full control effect
#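 Here, compound and 10 nM enzyme are combined for 15 min at room temperature; adding 50 nM substrate (final) starts DNA synthesis, tracked by fluorescence at 0 and 10 min against buffer-only wells.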
# Pol iota inh = inhibitors of human DNA polymerase iota | Pol iota fluorescent replication assay, 10 min | Potency, µM (top dose mostly 115 µM), without a hit: at the highest dose activity, negative = inhibition, actives largely listed as inhibitors | actives 1% (n = 390,000)
#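 Pol iota at 10 nM preincubated 15 min with compounds at room temperature; reaction started with fluorescent substrate, 50 nM final. Fluorescence read kinetically at 0 and 10 min; buffer-only wells as negative control.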
# L3MBTL1 block = L3MBTL1 (human) inhibition | AlphaScreen L3MBTL1–H3K9me1 peptide binding | actives 0.66% (n = 230,000) | Potency, µM (top dose mostly 57.1 µM), for the others: at the top dose activity, negative = inhibition, hits mostly inhibitors; also: % is scaled to controls: 0 for no effect and ±100 for the full control effect; nearly all actives have a fitted effect of over 60% in size
#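 AlphaScreen proximity signal between nickel-chelate acceptor and streptavidin donor beads (final 10 ug/mL) reports binding of 50 nM L3MBTL1 to 75 nM biotin-H3 K9me1 peptide; complex incubated with compounds 30 min at room temperature; cefsulodin titration as control.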
# Pol beta inh = inhibitors of human DNA polymerase beta | Pol beta primer extension/strand displacement, fluorescence kinetic | Potency, µM (top dose mostly 114 µM), for inactives: top-dose activity change, negative = inhibition, actives largely listed as inhibitors | P06746 | actives 1.3% (n = 340,000); also: % is scaled to controls: 0 for no effect and ±100 for the full control effect
#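 Pol beta (10 nM) and compounds were preincubated 15 min at room temperature, then 50 nM substrate (final) started primer extension/strand displacement. Reads were taken at 0 and 10 min; concentration-response data were fitted to a four-parameter Hill equation.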
# APEX1 inh = APE1 (human) endonuclease inhibition; P27695; recombinant APE1, TAMRA/BHQ-2 abasic DNA cleavage fluorescence; Potency, µM (highest dose often 65.8 µM), without a hit: top-dose activity change, negative = inhibition, actives largely listed as inhibitors; actives 0.35% (n = 350,000); AID 2517;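 also: plate controls were vehicle for no effect and reference inhibitor for full effect; nearly all actives have a fitted effect of over 55% in size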
# Target sequence (P27695 whole entry, looked up): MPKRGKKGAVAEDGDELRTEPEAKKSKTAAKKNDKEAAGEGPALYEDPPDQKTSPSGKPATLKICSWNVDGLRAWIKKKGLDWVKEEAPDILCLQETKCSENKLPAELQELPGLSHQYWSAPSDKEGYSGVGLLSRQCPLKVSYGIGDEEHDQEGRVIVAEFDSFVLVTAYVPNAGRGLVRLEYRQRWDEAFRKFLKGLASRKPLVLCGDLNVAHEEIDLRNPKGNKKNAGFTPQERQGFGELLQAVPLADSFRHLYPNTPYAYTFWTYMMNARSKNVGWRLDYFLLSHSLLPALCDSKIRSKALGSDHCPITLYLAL
#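 Measures dequenching upon AP-site incision of a 5'-TAMRA/3'-BHQ-2 THF-containing duplex, 50 nM; human APE1 0.75 nM after 15 min room-temperature exposure to compound; kinetic three-point read at one-minute spacing.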
# Starred values were filed as active, the others as inactive; ? = inconclusive; · = not tested or not shown; [ ] = dose if it differs, or a comment. A selection: hits, their analogues and other compounds. The true share with any hit is near 2.5%. Calls follow the shape of the dose curve; as a rule, active = well fitted curve in the direction sought with a large enough effect; inconclusive = small, poorly fitted or top-dose-only effect, or another doubt; inactive = no such curve, though single readings can be large; an effect the other way counts as inactive or inconclusive. Potency is read from the fitted curve at half-maximal effect.
SMILES,Pol eta inh,Pol kappa inh,Pol iota inh,L3MBTL1 block,Pol beta inh,APEX1 inh
CN(CC(=O)Nc1ccc(Cl)c(C(F)(F)F)c1)C(=O)Cn1cc([N+](=O)[O-])ccc1=O,79.4µM*,3.5%,21.4%,-0.6%,·,-15.9%
CCOC(=O)c1ccc(NC(=O)CSc2ncc(S(=O)(=O)c3ccc(C)c(Cl)c3)c(=O)[nH]2)cc1,?,-4.9%[60.1 µM],?,·,89.1µM*,·
NC1=CC(=O)C(=O)c2ccccc21,?,-10.3%,?,·,·,·
CCc1c(C)c2ccc(OC(C)C(=O)NC(Cc3c[nH]c4ccc(O)cc34)C(=O)O)c(C)c2oc1=O (configuration not stated),50.1µM*,-19.8%,?,·,36.1%,-3.1%
C/C(=N\NC(=O)c1ccc(-c2ccccc2)cc1)C1C(=O)c2ccccc2C1=O,31.6µM*,-5.0%,?,-10.9%,-9.2%,5.3%
O=C(Nc1cccc(S(=O)(=O)NC2=NCCCCC2)c1)C1COc2ccccc2O1 (configuration not stated),?,-24.3%,?,-0.4%,12.6µM*,?
C=C1[C@@H]2CC[C@@H](C2)C1(C)C,·,·,·,·,·,-0.8%
CSc1ccc(/C=N/NC(=O)c2ccc(C)c(C)c2)cc1,?,-23.6%,?,-13.0%,25.1µM*,6.3%
C#CCOCCOCCOCCNc1nc(N2CCN(C(=O)[C@H](Cc3cc4ccccc4[nH]3)n3cc([C@@H](N)CC(C)C)nn3)CC2)nc(N2CCN(C(=O)[C@H](Cc3cc4ccccc4[nH]3)n3cc([C@@H](N)CC(C)C)nn3)CC2)n1,-3.1%,-2.8%,?,?,28.2µM*,3.7%
CCC(C(=O)NCc1ccco1)n1nc(-c2ccc(OC)cc2)ccc1=O (configuration not stated),?,?,?,-26.6%,44.7µM*,-10.0%
O=c1c2c(O)cc(O)cc2oc2ccc(O)c(O[C@@H]3O[C@H](CO)[C@@H](O)[C@H](O)[C@H]3O[C@H]3O[C@H](CO)[C@@H](O)[C@H](O)[C@H]3O)c12,0.4%,-3.8%,-22.7%,3.2%,·,38.6%
COCCNC(=O)C1CC2Cn3c(nc4cc5ccccc5cc43)C2N1C (configuration not stated),4.3%,11.2%,-23.5%,·,-3.3%,1.1%
O=C(C[C@H]1C/C=C\C[C@H](NC(=O)OCC2c3ccccc3-c3ccccc32)C(=O)OC[C@H]2CCCN2C1=O)NCCO,-0.3%,-3.5%,0.8%,12.3%,·,?
Cc1c(O)ccc2c(CN3CCN(Cc4ccccc4)CC3)cc(=O)oc12,-7.7%,7.9%,14.3%,·,-2.3%,25.7%
COc1ccc(OC)c2c(/C=C/c3ccc(N(C)C)cc3)ccnc12,·,-2.2%,?,·,·,·
Cc1ccc(S(=O)(=O)CCC(=O)Nc2sccc2C#N)cc1,-17.6%,-3.4%,22.2%,9.9%,·,50.8%
Fc1ccc(CNc2ccc(N3CCN(Cc4ccccc4)CC3)cc2)cc1,-13.5%,-13.9%,-7.7%,22.4µM*,-4.6%,31.7%
CC(=O)Oc1c2occc2cc2ccc(=O)oc12,?,?,?,·,50.1µM*,-5.5%
COc1ccc(Cl)cc1NC(=O)c1c(NCc2cccnc2)sc2c1CCCC2,?,-5.6%[60.1 µM],-2.6%,·,-13.8%,·
COC(=O)CCC(=O)OC1(C)C(=O)C=C2C=C(C3CC3)N(C3CC3)C=C2C1=O (configuration not stated),-14.1%,-16.4%,14.1µM*,·,-10.5%,-3.6%[12.4 µM]
COC(=O)c1c(/N=C/N(C)C)sc2c1CCN(c1ncc(C(F)(F)F)cc1Cl)C2,-14.9%,-6.3%,-5.4%,3.5%,-0.5%,5.6%
Cn1nnnc1SCC(=O)NCc1ccco1,-5.9%,-9.3%,5.0%,0.8%,1.5%,2.4%
COc1ccc(C2C(C#N)=C(N)Oc3cc(C)n(Cc4ccco4)c(=O)c32)cc1 (configuration not stated),-10.8%,31.6µM*,14.1µM*,·,?,1.1%
O=c1cc(-c2ccccc2F)oc2ccccc12,7.7%,-2.2%,9.7%,3.3%,1.4%,4.3%
CN=CC1=C(O)c2ccccc2C1=O,-7.7%,0.8%,-12.5%,-2.6%,30.0%,-3.2%
SMILES,Pol eta inh,Pol kappa inh,Pol iota inh,L3MBTL1 block,Pol beta inh,APEX1 inh
O=C1CCNc2cc3ccccc3cc21,?,-16.7%,-13.8%,·,25.1µM*,14.9%
O=C(NC(=S)Nc1cccc(S(=O)(=O)NC2=NCCC2)c1)c1cc(-c2ccco2)nc2ccccc12,?,?,28.2µM*,?,39.8µM*,-2.4%
Cc1cccc(N2C(=O)/C(=C\c3ccc(C(=O)O)cc3)c3ccccc3C2=O)c1,44.7µM*,-19.4%,46.4%,1.4%,-7.4%,-9.4%
CCCc1oc(C(=O)O)cc1CN1CCOCC1,-12.5%,-3.3%,-7.3%,·,8.5%,5.5%
COc1ccc([N+](=O)[O-])cc1NC(=O)Nc1ccc(OC)c(OC)c1,-9.1%,-22.0%,-28.7%,25.4%[11.4 µM],20µM*,3.1%
CCCCC(CC)CNC(=O)CCCCCn1c(=O)[nH]c2ccsc2c1=O (configuration not stated),-22.2%,1.9%,29.8%,·,0.4%,·
CCOc1ccccc1/C=C(\C(=O)O)c1ccc(S(=O)(=O)N2CCCCC2)s1,?,-1.0%,?,-7.8%,·,37.6%
COC(=O)c1ccccc1NC(=O)CN(c1ccccc1OC)S(C)(=O)=O,-10.3%,-14.7%,13.6%,·,5.2%,·
CC(C)(Oc1ccc(Cl)cc1)C(=O)Nc1cccc(S(=O)(=O)NC2=NCCC2)c1,-12.2%,13.6%,-2.3%,-3.4%,·,11.5%
COc1ccc(/C=N/Nc2nnc(C)n2N)cc1OC,-17.2%,-20.7%,11.2µM*,·,-26.9%,-8.4%
CCOC(=O)c1c(NC(=O)C2C3C=CC(C3)C2(C)C(=O)O)sc2c1CCCC2 (configuration not stated),20µM*,?,-30.6%,-14.7%,22.4µM*,?
O=C(N/N=C/c1ccc([N+](=O)[O-])o1)c1ccc(NS(=O)(=O)c2cccs2)cc1,31.6µM*,-33.8%,50.1µM*,-7.0%,?,-0.5%
Cc1ccc(-c2cc(C(F)(F)F)n3nc(C(=O)Nc4ccc(Cl)cc4Cl)cc3n2)cc1,-3.1%,-7.5%,-3.2%,·,26.6%,·
CCN(CC)CCNC(=O)c1ccc(NC(=O)c2ccccc2-c2ccc(C(F)(F)F)cc2)cc1,-14.4%,1.7%,2.8%,·,1.4%,-1.5%
Nc1ccc(-c2nc3ccc(N)cc3[nH]2)cc1,-11.9%,79.4µM*,-16.4%,-12.1%,-29.8%,?
Cc1ccc2c(c1)c(C)cc(=O)n2CCC(=O)O,-3.5%,-6.3%[60.1 µM],3.0%,?,12.6µM*,-7.2%
Cc1cc(S(=O)(=O)N2CCN(Cc3noc(CCC(=O)N4CCCCC4)n3)CC2)ccc1F,-14.1%,-14.9%,22.0%,·,1.6%,·
COc1cccc(NC(=O)CN(c2ccc([N+](=O)[O-])cc2)S(=O)(=O)c2ccccc2)c1,-16.2%,0.0%,10.1%,-18.6%,-12.9%,2.0%
CN(C)c1ccc(/C=C(/NC(=O)c2ccccc2)C(=O)N/N=C/c2ccc([N+](=O)[O-])c(O)c2)cc1,?,?,?,31.6µM*,-2.1%,2.5%
Clc1ccc2c(N/N=C/c3ccccc3Br)ccnc2c1,-0.9%,0.0%,-11.5%,2.2%,22.4µM*,3.5%
O=c1[nH]c2ccc(S(=O)(=O)Nc3cc(Cl)ccc3O)cc2o1,89.1µM*,?,?,·,?,·
O=C(Nc1ccc(Br)cc1)C(Cc1ccccc1)NS(=O)(=O)c1cccc2nsnc12 (configuration not stated),22.3%,-9.0%[60.1 µM],-20.7%,·,-8.2%,·
Cc1ccc(-n2cccc2/C=C2/NC(=O)N(CC(=O)Nc3cccc(C)c3)C2=O)cc1,-16.4%,-1.1%,143.1%,2.8%,?,-3.8%
